Test results published in PubChem BioAssay AID1159580 (chemical genetic matrix, 2015).
Values joined by “and” are separate entries in the source; they are usually repeats but may differ in a detail not shown here. Equal entries are not always repeated. About 2,000 (36%) of roughly 5,500 compounds were called active. Roughly 18% stayed inconclusive and do not appear here. No stated cut-off is given here; in the data, active means normalized growth mostly below about 0.91 (no sharp cut-off); inconclusive means no clear call, values can overlap the other calls; inactive means mostly above about 0.92. The list shows a part of the results.

Experiment: chemical genetic growth profiling, strain panel (AID 1159580);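 further: tested at 20 µM; growth read once vehicle control cultures reached saturation at 30 °C; 1 = growth at the plate median or of vehicle wells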
Details: S. cerevisiae deletion strains, growth OD
[1] = locus YAL013W, strain DEP1, stronger effect = lower value
[2] = locus YMR307W, strain GAS1, stronger effect = lower value

Measured: normalized growth

CN1CCCCC1c1ccc(-c2cccnc2)nc1 (stereo not given)
inactive: [1] 1.01 | locus YAL021C, strain ccr4, stronger effect = lower value 0.987 | locus YAL026C, strain drs2, stronger effect = lower value 0.965 | locus YAL030W, strain snc1, stronger effect = lower value 0.984 | locus YBL061C, strain skt5, stronger effect = lower value 0.975 | locus YBR009C, strain hhf1, stronger effect = lower value 0.938 | locus YBR021W, strain FUR4, stronger effect = lower value 1.1 | locus YBR023C, strain chs3, stronger effect = lower value 0.99 | locus YBR171W, strain sec66, stronger effect = lower value 0.971 | locus YBR229C, strain ROT2, stronger effect = lower value 1.02 | locus YBR231C, strain swc5, stronger effect = lower value 0.982 | locus YBR279W, strain paf1, stronger effect = lower value 0.984 | locus YCL011C, strain gbp2, stronger effect = lower value 0.964 | locus YCL016C, strain dcc1, stronger effect = lower value 0.997 | locus YCL029C, strain bik1, stronger effect = lower value 0.97 | locus YCL061C, strain MRC1, stronger effect = lower value 0.98 | locus YCL069W, strain vba3, stronger effect = lower value 0.979 | locus YCR088W, strain abp1, stronger effect = lower value 0.994 | locus YDL005C, strain med2, stronger effect = lower value 0.964 | locus YDL035C, strain GPR1, stronger effect = lower value 1.01 | locus YDL040C, strain nat1, stronger effect = lower value 0.983 | locus YDL074C, strain BRE1, stronger effect = lower value 1.01 | locus YDL101C, strain DUN1, stronger effect = lower value 1.02 | locus YDL134C, strain PPH21, stronger effect = lower value 1.1 | locus YDL185W, strain tfp1, stronger effect = lower value 0.959 | locus YDL192W, strain arf1, stronger effect = lower value 0.983 | locus YDR001C, strain nth1, stronger effect = lower value 0.962 | locus YDR069C, strain doa4, stronger effect = lower value 0.962 | locus YDR101C, strain arx1, stronger effect = lower value 0.999 | locus YDR137W, strain rgp1, stronger effect = lower value 0.975 | locus YDR150W, strain NUM1, stronger effect = lower value 1.01 | locus YDR159W, strain sac3, stronger effect = lower value 0.927 | locus YDR162C, strain NBP2, stronger effect = lower value 1.07 | locus YDR195W, strain ref2 0.929 | locus YDR297W, strain sur2, stronger effect = lower value 0.967 | locus YDR318W, strain mcm21, stronger effect = lower value 1 | locus YDR334W, strain swr1, stronger effect = lower value 0.971 | locus YDR335W, strain msn5, stronger effect = lower value 0.99 | locus YDR388W, stronger effect = lower value 0.997 | locus YDR392W, strain spt3, stronger effect = lower value 0.874 | locus YDR502C, strain sam2, stronger effect = lower value 1.01 | locus YEL003W, strain gim4, stronger effect = lower value 0.979 | locus YEL037C, strain rad23, stronger effect = lower value 0.985 | locus YEL061C, strain CIN8 (second series), stronger effect = lower value 0.97 | locus YEL061C, strain CIN8, stronger effect = lower value 1.01 | locus YER015W, strain faa2, stronger effect = lower value 0.965 | locus YER016W, strain bim1, stronger effect = lower value 0.994 | locus YER110C, stronger effect = lower value 1 | locus YER111C, strain swi4, stronger effect = lower value 0.974 | locus YER155C, strain BEM2 (second series), stronger effect = lower value 0.971 | locus YER155C, strain BEM2, stronger effect = lower value 1.01 | locus YER167W, strain BCK2, stronger effect = lower value 1.03 | locus YFR010W, strain ubp6, stronger effect = lower value 0.969 | locus YGL078C, strain dbp3, stronger effect = lower value 0.996 | locus YGL086W, strain mad1, stronger effect = lower value 1.03 | locus YGL167C, strain pmr1, stronger effect = lower value 0.956 | locus YGL173C, strain kem1, stronger effect = lower value 0.973 | locus YGL227W, strain vid30, stronger effect = lower value 0.97 | locus YGL240W, strain doc1, stronger effect = lower value 0.965 | locus YGL248W, strain PDE1, stronger effect = lower value 1.01 | locus YGL253W, strain hxk2, stronger effect = lower value 0.992 | locus YGR135W, strain pre9, stronger effect = lower value 0.981 | locus YGR229C, strain SMI1, stronger effect = lower value 1.08 | locus YGR252W, strain gcn5, stronger effect = lower value 1.05 | locus YHR013C, strain ard1, stronger effect = lower value 0.929 | locus YHR027C, strain rpn1, stronger effect = lower value 0.984 | locus YHR030C, strain SLT2, stronger effect = lower value 0.995 and 1 | locus YHR079C, strain IRE1 (second series), stronger effect = lower value 0.998 | locus YHR079C, strain IRE1, stronger effect = lower value 0.988 | locus YHR094C, strain hxt1, stronger effect = lower value 1.02 | locus YHR129C, strain ARP1, stronger effect = lower value 1.02 | locus YHR142W, strain chs7, stronger effect = lower value 1 | locus YHR200W, strain rpn10, stronger effect = lower value 0.984 | locus YIL066C, strain RNR3, stronger effect = lower value 1.05 | locus YIL073C, strain SPO22, stronger effect = lower value 1.02 | locus YIL125W, strain kgd1, stronger effect = lower value 0.998 | locus YIR030C, strain dcg1, stronger effect = lower value 0.995 | locus YJL092W, strain hpr5, stronger effect = lower value 0.985 | locus YJL095W, strain BCK1 (second series), stronger effect = lower value 0.998 | locus YJL095W, strain BCK1, stronger effect = lower value 1.07 and 1.03 | locus YJL115W, strain asf1, stronger effect = lower value 0.991 | locus YJL129C, strain trk1, stronger effect = lower value 0.983 | locus YJL134W, strain LCB3, stronger effect = lower value 0.996 | locus YJL154C, strain vps35, stronger effect = lower value 0.994 | locus YJL164C, strain tpk1, stronger effect = lower value 1.02 | locus YJL166W, strain qcr8, stronger effect = lower value 0.983 | locus YJL168C, strain set2, stronger effect = lower value 0.996 | locus YJL187C, strain SWE1 (second series), stronger effect = lower value 1.04 | locus YJL187C, strain SWE1, stronger effect = lower value 0.979 | locus YJR043C, strain POL32, stronger effect = lower value 1.04 | locus YJR066W, strain TOR1, stronger effect = lower value 0.951 | locus YKL009W, strain mrt4, stronger effect = lower value 0.986 | locus YKL068W, stronger effect = lower value 0.997 | locus YKL085W, strain MDH1 (second series), stronger effect = lower value 1.01 | locus YKL085W, strain MDH1, stronger effect = lower value 1.01 | locus YKL160W, strain elf1, stronger effect = lower value 1.01 | locus YKL190W, strain CNB1, stronger effect = lower value 1.02 | locus YKR001C, strain vps1, stronger effect = lower value 0.996 | locus YKR026C, strain gcn3, stronger effect = lower value 0.967 | locus YKR091W, strain srl3, stronger effect = lower value 0.969 | locus YLL001W, strain dnm1, stronger effect = lower value 1 | locus YLL026W, stronger effect = lower value 1 | locus YLL041C, strain sdh2, stronger effect = lower value 0.991 | locus YLR027C, strain aat2, stronger effect = lower value 0.979 | locus YLR039C, strain RIC1, stronger effect = lower value 1.07 | locus YLR058C, strain SHM2, stronger effect = lower value 1.02 | locus YLR102C, strain apc9, stronger effect = lower value 0.999 | locus YLR113W, strain HOG1, stronger effect = lower value 1.03 | locus YLR221C, strain rsa3, stronger effect = lower value 0.994 | locus YLR258W, strain gsy2, stronger effect = lower value 0.985 | locus YLR262C, strain YPT6 (second series), stronger effect = lower value 1.01 | locus YLR262C, strain YPT6, stronger effect = lower value 1.04 | locus YLR268W, strain sec22, stronger effect = lower value 1.01 | locus YLR320W, strain mms22, stronger effect = lower value 0.993 | locus YLR330W, strain CHS5, stronger effect = lower value 1.01 | locus YLR342W, strain FKS1 (second series), stronger effect = lower value 1.06 | locus YLR342W, strain FKS1, stronger effect = lower value 0.971 | locus YLR357W, strain rsc2, stronger effect = lower value 0.968 | locus YLR370C, strain arc18, stronger effect = lower value 0.966 | locus YLR371W, strain rom2, stronger effect = lower value 0.971 | locus YLR384C, strain iki3, stronger effect = lower value 0.993 | locus YLR418C, strain cdc73, stronger effect = lower value 1.05 | locus YML016C, strain PPZ1, stronger effect = lower value 1.01 | locus YML032C, strain rad52, stronger effect = lower value 0.997 | locus YML120C, strain ndi1, stronger effect = lower value 0.984 | locus YML124C, strain tub3, stronger effect = lower value 0.998 | locus YMR058W, strain fet3, stronger effect = lower value 0.97 | locus YMR078C, strain ctf18, stronger effect = lower value 0.999 | locus YMR125W, strain sto1, stronger effect = lower value 0.942 | locus YMR129W, stronger effect = lower value 0.974 | locus YMR205C, strain PFK2, stronger effect = lower value 0.934 | locus YMR223W, strain ubp8, stronger effect = lower value 0.987 | locus YMR231W, strain pep5, stronger effect = lower value 0.967 | [2] 1.19 | locus YNL067W, strain RPL9B, stronger effect = lower value 1.05 | locus YNL071W, strain lat1, stronger effect = lower value 0.993 | locus YNL183C, strain NPR1, stronger effect = lower value 0.979 | locus YNL209W, strain ssb2, stronger effect = lower value 0.966 | locus YNL233W, strain BNI4, stronger effect = lower value 1.07 | locus YNL248C, strain rpa49, stronger effect = lower value 1.02 | locus YNL250W, strain rad50, stronger effect = lower value 0.988 | locus YNL271C, strain bni1, stronger effect = lower value 0.988 | locus YNL298W, strain CLA4, stronger effect = lower value 1 | locus YNL307C, strain MCK1, stronger effect = lower value 1 | locus YNL322C, strain KRE1 (second series), stronger effect = lower value 0.971 | locus YNR049C, strain mso1, stronger effect = lower value 0.986 | locus YNR052C, strain pop2, stronger effect = lower value 0.993 | locus YOL006C, strain TOP1, stronger effect = lower value 1.11 | locus YOL012C, strain htz1 1.24 | locus YOL147C, strain pex11, stronger effect = lower value 1.01 | locus YOR001W, strain rrp6, stronger effect = lower value 1.02 | locus YOR061W, strain CKA2, stronger effect = lower value 1.01 | locus YOR069W, strain VPS5, stronger effect = lower value 1 | locus YOR070C, strain gyp1, stronger effect = lower value 0.997 | locus YOR080W, strain dia2, stronger effect = lower value 0.966 | locus YOR083W, strain WHI5, stronger effect = lower value 1.01 | locus YOR106W, strain vam3, stronger effect = lower value 1 | locus YOR136W, strain idh2, stronger effect = lower value 0.995 | locus YOR144C, strain elg1, stronger effect = lower value 1.01 | locus YOR184W, strain ser1, stronger effect = lower value 1.02 | locus YOR231W, strain MKK1, stronger effect = lower value 0.992 | locus YOR265W, strain rbl2, stronger effect = lower value 1.01 | locus YOR270C, strain vph1, stronger effect = lower value 0.974 | locus YOR290C, strain snf2, stronger effect = lower value 0.923 | locus YOR316C, strain cot1, stronger effect = lower value 0.99 | locus YPL051W, strain arl3, stronger effect = lower value 1.01 | locus YPL078C, strain atp4, stronger effect = lower value 0.999 | locus YPL106C, strain sse1, stronger effect = lower value 0.934 | locus YPL240C, strain hsp82, stronger effect = lower value 0.981 | locus YPL256C, strain CLN2, stronger effect = lower value 0.977 | locus YPR119W, strain clb2, stronger effect = lower value 1 | locus YPR141C, strain kar3, stronger effect = lower value 0.986 | locus YPR163C, strain tif3, stronger effect = lower value 0.998 | locus YPR167C, strain met16, stronger effect = lower value 0.999 | strain wtn01, stronger effect = lower value 0.983

COC(=O)c1c(-c2cc(OC)c(OC)c(OC)c2)c2ccnc(OCc3ncccn3)c2c(=O)n1Cc1ccnc(C)c1
inactive: [1] 1 | locus YAL040C, strain CLN3, stronger effect = lower value 0.889 | locus YCL061C, strain MRC1 (second series), stronger effect = lower value 1.01 | locus YDR363W, strain ESC2, stronger effect = lower value 1.01 | locus YER002W, strain NOP16, stronger effect = lower value 1 | locus YGR078C, strain PAC10, stronger effect = lower value 1.01 | locus YMR263W, strain SAP30, stronger effect = lower value 1.01 | [2] 1.01 | locus YNL153C, strain GIM3, stronger effect = lower value 1.01 | locus YNL175C, strain NOP13, stronger effect = lower value 1 | locus YNL197C, strain WHI3, stronger effect = lower value 0.989 | locus YNL224C, strain SQS1, stronger effect = lower value 0.993 | locus YNL322C, strain KRE1, stronger effect = lower value 1.01 | locus YOR083W, strain WHI5 (second series), stronger effect = lower value 0.999 | locus YPL055C, strain LGE1, stronger effect = lower value 1.01
